# Values without a mark were called inactive. Results filed as inconclusive are left out. A call without a number means that no potency is given here. Calls of active or inactive are those of the source. Unless noted, the call rests on the fitted dose curve.
# Assays:
# [1] = Nuclear factor erythroid 2-related factor 2/antioxidant responsive element (Nrf2/ARE) small molecule agonists: qHTS cell viability counter screen in human keratinocytes (AID 1919968; active means well fitted curve in the direction sought with a large enough effect in the repeat runs; an effect the other way counts as inactive or inconclusive; further: nearly all actives have a fitted effect of over 55% in size)
# Method in brief: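 KeratinoSens HaCaT cells, 1,500/well, preincubated 5 h, then exposed to compounds in DMSO for 23 h at 37 C/5% CO2. Viability read as CellTiter-Fluor fluorescence after 1 h, in the same wells as the ARE-luciferase read.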
# [2] = Nuclear factor erythroid 2-related factor 2/antioxidant responsive element (Nrf2/ARE) small molecule agonists: luciferase reporter gene qHTS assay in human keratinocytes (AID 1919969); further: nearly all actives have a fitted effect of over 35% in size
# [3] = molecular target: Gonadotropin-releasing hormone receptor (Homo sapiens) (UniProt P30968); assay: Human gonadotropin-releasing hormone receptor (GnRHR) small molecule agonists, calcium flux assay in GnRHR-HEK293 cells (AID 1920063); further: nearly all actives have a fitted effect of over 35% in size
# Gonadotropin-releasing hormone receptor (Homo sapiens), sequence (P30968 whole entry, looked up): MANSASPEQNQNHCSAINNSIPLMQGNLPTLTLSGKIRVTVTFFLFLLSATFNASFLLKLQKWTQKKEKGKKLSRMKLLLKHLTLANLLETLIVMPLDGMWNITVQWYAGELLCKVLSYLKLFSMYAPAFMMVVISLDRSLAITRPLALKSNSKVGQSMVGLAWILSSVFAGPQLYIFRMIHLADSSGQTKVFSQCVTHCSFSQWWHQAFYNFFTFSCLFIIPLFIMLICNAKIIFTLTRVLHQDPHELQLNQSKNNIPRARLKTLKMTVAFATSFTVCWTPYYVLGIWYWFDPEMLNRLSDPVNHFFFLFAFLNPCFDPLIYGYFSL
# Method in brief: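 HEK293 cells stably expressing human GnRHR were dye-loaded for 1 h at 37 C. Compound was added in agonist mode and fluorescence (Ex/Em 480/540) recorded kinetically for 3 min. Fifteen concentrations, triplicates.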
# [4] = molecular target: KiSS-1 receptor (Homo sapiens) (UniProt Q969F8); assay: Human kisspeptin (KISS1R) small molecule agonists, calcium flux assay in KISS1R-HEK293 cells (AID 1920064; active means well fitted curve in the direction sought with a large enough effect in the repeat runs; an effect the other way counts as inactive or inconclusive)
# KiSS-1 receptor (Homo sapiens), sequence (Q969F8 whole entry, looked up): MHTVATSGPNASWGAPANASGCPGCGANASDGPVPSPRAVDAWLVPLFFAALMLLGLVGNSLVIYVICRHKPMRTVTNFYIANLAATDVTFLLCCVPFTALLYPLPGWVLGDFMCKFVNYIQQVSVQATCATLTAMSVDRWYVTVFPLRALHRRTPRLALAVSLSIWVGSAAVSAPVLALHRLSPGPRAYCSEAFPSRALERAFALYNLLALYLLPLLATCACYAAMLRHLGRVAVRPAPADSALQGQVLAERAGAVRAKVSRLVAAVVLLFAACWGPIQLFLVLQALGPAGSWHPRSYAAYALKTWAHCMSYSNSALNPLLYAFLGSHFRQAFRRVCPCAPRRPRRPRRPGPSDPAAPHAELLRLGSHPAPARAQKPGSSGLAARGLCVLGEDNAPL
# Method in brief: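 HEK293 cells stably expressing human KISS1R were loaded with calcium dye for 1 h at 37 C, then given compound; fluorescence (Ex/Em 480/540) was read kinetically for 3 min. Fifteen concentrations, triplicate.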
# [5] = G protein-coupled receptor (GPCR) small molecule agonists, calcium flux assay: HEK293 wild type cell line counter screen (AID 1920065)
# Method in brief: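 Wild-type HEK293 cells plated 18 h, loaded with calcium dye 1 h at 37 C, then compounds added in agonist mode (ATP as positive control). Kinetic fluorescence Ex/Em 480/540 recorded 3 min at 1 sec intervals; 15 concentrations, triplicate.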
# [6] = p53 small molecule agonists, cell-based qHTS assay with human liver microsomes (AID 1963577)
# Method in brief: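 p53RE-bla reporter cells were pre-incubated 5 h at 37 C, then treated with compounds plus human liver microsomes (0.5 mg/mL final) and NADPH (0.5 mg/mL final) for 16 h at 37 C. Beta-lactamase activity was read by LiveBLAzer fluorescence after 2 h at room temperature.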
# [7] = p53 small molecule agonists, cell-based qHTS assay with rat liver microsomes (AID 1963578)
# Method in brief: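 p53RE-bla cells were exposed to compounds together with rat liver microsomes (0.5 mg/mL final) and NADPH (0.5 mg/mL final) for 16 h at 37 C, then read by LiveBLAzer beta-lactamase fluorescence after 2 h at room temperature.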
# [8] = p53 small molecule agonists, cell-based qHTS assay with human liver microsomes: qHTS cell viability counter screen (AID 1963579); further: nearly all actives have a fitted effect of over 45% in size
# Method in brief: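 p53RE-bla cells (4,000/well) were pre-incubated 5 h at 37 C, then given compounds in DMSO plus human liver microsomes (0.5 mg/mL final) and NADPH (0.5 mg/mL final) for 16 h at 37 C. Viability was read by CellTiter-Glo luminescence.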
# [9] = p53 small molecule agonists, cell-based qHTS assay: qHTS cell viability counter screen (AID 1963581); further: nearly all actives have a fitted effect of over 45% in size
# Method in brief: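 p53RE-bla HCT-116 cells, compounds added 5 h after plating and incubated 16 h at 37 C. Cytotoxicity measured in the same wells as intracellular ATP by CellTiter-Glo luminescence after 30 min at room temperature.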
# [10] = p53 small molecule agonists, cell-based qHTS assay (AID 1963582; active means well fitted activation curve with a large enough effect in the signal ratio in the repeat runs, not every such curve was filed as active; the % refers to the signal ratio)
# Method in brief: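 p53RE-bla reporter cells, compounds added in DMSO after 5 h plating, incubated 16 h at 37 C. Beta-lactamase read via 2 h room-temperature LiveBLAzer B/G FRET substrate, fluorescence intensity.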
# [11] = molecular target: 5-hydroxytryptamine receptor 2A (Homo sapiens) (UniProt P28223); assay: 5-hydroxytryptamine receptor 2A (HTR2A) small molecule antagonists, cell-based qHTS assay (AID 1963586); further: nearly all actives have a fitted effect of over 45% in size
# 5-hydroxytryptamine receptor 2A (Homo sapiens), sequence (P28223 whole entry, looked up): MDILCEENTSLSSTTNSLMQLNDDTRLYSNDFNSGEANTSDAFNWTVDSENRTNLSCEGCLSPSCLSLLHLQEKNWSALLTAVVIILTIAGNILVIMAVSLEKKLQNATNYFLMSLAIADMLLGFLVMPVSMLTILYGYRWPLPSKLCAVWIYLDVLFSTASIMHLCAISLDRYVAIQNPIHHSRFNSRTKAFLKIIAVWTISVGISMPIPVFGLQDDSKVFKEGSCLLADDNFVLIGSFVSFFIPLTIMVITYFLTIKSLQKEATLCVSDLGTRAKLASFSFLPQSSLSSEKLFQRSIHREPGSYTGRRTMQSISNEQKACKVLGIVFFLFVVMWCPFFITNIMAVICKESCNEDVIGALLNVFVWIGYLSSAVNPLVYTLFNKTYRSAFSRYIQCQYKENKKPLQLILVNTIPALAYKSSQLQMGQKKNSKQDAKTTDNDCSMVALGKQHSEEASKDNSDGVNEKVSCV
# Method in brief: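 Antagonist-mode intracellular calcium assay: DOI (4 nM) added after 5 min compound pre-incubation at room temperature to dye-loaded HTR2A-CHO cells. Fluorescence followed for 3 min, sampled every second.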
# [12] = molecular target: 5-hydroxytryptamine receptor 2A (Homo sapiens) (UniProt P28223); assay: 5-hydroxytryptamine receptor 2A (HTR2A) small molecule agonists, cell-based qHTS assay (AID 1963587); further: nearly all actives have a fitted effect of over 30% in size
# Method in brief: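 CHO cells stably expressing human HTR2A, plated 18 h, loaded with calcium dye 1 h at 37 C. Agonist mode: compounds added and intracellular calcium fluorescence recorded kinetically for 2 min at 1 sec intervals.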
# [13] = molecular target: Muscarinic acetylcholine receptor M1 (Homo sapiens) (UniProt P11229); assay: Cholinergic receptor muscarinic 1 (CHRM1) small molecule antagonists, cell-based qHTS assay (AID 1963588); further: nearly all actives have a fitted effect of over 40% in size
# Muscarinic acetylcholine receptor M1 (Homo sapiens), sequence (P11229 whole entry, looked up): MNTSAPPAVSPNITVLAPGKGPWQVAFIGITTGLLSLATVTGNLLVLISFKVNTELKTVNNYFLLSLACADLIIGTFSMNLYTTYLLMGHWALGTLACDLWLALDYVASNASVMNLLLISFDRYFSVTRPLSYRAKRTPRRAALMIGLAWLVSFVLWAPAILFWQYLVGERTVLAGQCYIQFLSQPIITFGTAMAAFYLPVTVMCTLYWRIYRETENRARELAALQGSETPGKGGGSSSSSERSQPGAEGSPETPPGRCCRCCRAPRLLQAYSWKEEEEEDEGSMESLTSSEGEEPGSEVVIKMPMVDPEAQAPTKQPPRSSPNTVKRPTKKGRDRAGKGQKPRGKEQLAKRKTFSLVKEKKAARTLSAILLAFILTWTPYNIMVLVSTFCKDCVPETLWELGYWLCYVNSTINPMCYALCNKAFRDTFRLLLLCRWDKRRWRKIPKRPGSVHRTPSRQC
# Method in brief: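 CHRM1-CHO calcium-flux assay, antagonist mode. Cells were seeded 18 h, dye-loaded 1 h at 37 C and given compound for 5 min at RT, then acetylcholine was added at 50nM. FDSS fluorescence was read 3 min; 15 concentrations, three runs.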
# [14] = molecular target: Muscarinic acetylcholine receptor M1 (Homo sapiens) (UniProt P11229); assay: Cholinergic receptor muscarinic 1 (CHRM1) small molecule agonists, cell-based qHTS assay (AID 1963589); further: nearly all actives have a fitted effect of over 35% in size
# Method in brief: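 CHO cells stably expressing human CHRM1 were loaded with calcium dye for 1 h at 37 C, then compound was added in agonist mode. Intracellular calcium fluorescence was followed kinetically at 1 s intervals. Fifteen concentrations were tested in three independent runs.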
# [15] = cAMP Responsive Elements (CRE) small molecule agonists, cell-based qHTS assay (AID 1963590)
# Method in brief: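 CRE-bla HEK 293T cells, 2,000/well in DMEM with 10% dialyzed FBS and 25 mM HEPES, pre-incubated 18 h at 37 C, then exposed to compound 3 h at 37 C. Beta-lactamase reporter read with LiveBLAzer B/G FRET substrate after 2 h at room temperature.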
# [16] = cAMP Responsive Elements (CRE) small molecule antagonists, cell-based qHTS assay (AID 1963591; active means well fitted inhibition curve with a large enough effect in the signal ratio in the repeat runs, not every such curve was filed as active; the % refers to the signal ratio)
# Method in brief: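 CRE-bla HEK293T cells plated 18 h, then given compound plus NKH477 at 0.25 uM final for 3 h at 37C. Beta-lactamase reporter read with LiveBLAzer B/G FRET substrate after 2 h at room temperature.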
# [17] = molecular target: Beta-2 adrenergic receptor (Homo sapiens) (UniProt P07550); assay: Adrenergic beta2 receptor (ADRB2) small molecule antagonists, cell-based qHTS assay (AID 1963592); further: nearly all actives have a fitted effect of over 50% in size; further: potency means the concentration at half of the fitted maximal effect; on activity change, negative = inhibition: series mostly up to about 92 µM
# Beta-2 adrenergic receptor (Homo sapiens), sequence (P07550 whole entry, looked up): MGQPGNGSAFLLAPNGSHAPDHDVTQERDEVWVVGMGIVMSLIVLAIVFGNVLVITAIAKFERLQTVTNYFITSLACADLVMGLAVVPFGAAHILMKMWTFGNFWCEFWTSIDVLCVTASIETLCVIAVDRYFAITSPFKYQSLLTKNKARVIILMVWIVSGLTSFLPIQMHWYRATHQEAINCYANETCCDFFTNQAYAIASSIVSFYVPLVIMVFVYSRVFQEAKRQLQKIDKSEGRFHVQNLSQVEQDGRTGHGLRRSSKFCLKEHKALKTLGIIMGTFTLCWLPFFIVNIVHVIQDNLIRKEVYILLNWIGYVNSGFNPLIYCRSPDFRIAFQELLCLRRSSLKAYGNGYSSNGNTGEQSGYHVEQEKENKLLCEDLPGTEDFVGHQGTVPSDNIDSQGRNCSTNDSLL
# Method in brief: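 Cells (CHO, stable ADRB2 overexpression) incubated 18-20hr at 37C; compounds added from DMSO; agonist mix (1nM isoproterenol, 100uM IBMX, 25uM Ro-20-1724) added; 0.5hr RT; d2-cAMP and anti-cAMP-cryptate added; 1hr RT; 665/615 nm read.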
# [18] = molecular target: D(2) dopamine receptor (Homo sapiens) (UniProt P14416); assay: Dopamine D2 receptor (DRD2) small molecule agonists, cell-based qHTS assay (AID 1963594); further: nearly all actives have a fitted effect of over 35% in size
# D(2) dopamine receptor (Homo sapiens), sequence (P14416 whole entry, looked up): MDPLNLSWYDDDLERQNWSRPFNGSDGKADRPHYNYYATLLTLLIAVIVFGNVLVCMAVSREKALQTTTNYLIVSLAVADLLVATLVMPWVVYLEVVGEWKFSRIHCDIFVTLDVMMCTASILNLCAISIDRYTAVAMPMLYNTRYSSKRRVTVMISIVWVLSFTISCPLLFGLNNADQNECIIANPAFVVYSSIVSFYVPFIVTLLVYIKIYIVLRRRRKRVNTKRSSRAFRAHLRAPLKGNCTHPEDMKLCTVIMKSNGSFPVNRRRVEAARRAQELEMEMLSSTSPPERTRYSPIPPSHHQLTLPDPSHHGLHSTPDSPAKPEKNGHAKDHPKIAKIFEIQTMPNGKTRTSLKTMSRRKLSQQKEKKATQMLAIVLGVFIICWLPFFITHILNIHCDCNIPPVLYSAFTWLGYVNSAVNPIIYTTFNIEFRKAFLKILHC
# Method in brief: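 HEK293 cells stably expressing human DRD2, pre-treated with PDE inhibitor Ro20-1724 (0.1 mM final) and compound 10 min at room temperature, then stimulated with NKH477 (200nM […]) for 30 min. cAMP read by HTRF (665/620 nm).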
# [19] = molecular target: D(2) dopamine receptor (Homo sapiens) (UniProt P14416); assay: Dopamine D2 receptor (DRD2) small molecule antagonists, cell-based qHTS assay (AID 1963595; active means well fitted inhibition curve with a large enough effect in the signal ratio in the repeat runs, with a control signal flat; the % refers to the signal ratio; further: potency means the concentration at half of the fitted maximal effect)
# Method in brief: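 Antagonist mode in DRD2-HEK293 cells: after compound addition with 0.1 mM Ro20-1724, cells received quinpirole (12 nM) and NKH477 (200 nM) for 30 min at room temperature; HTRF cAMP read after 1 h detection.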
# [20] = molecular target: Beta-2 adrenergic receptor (Homo sapiens) (UniProt P07550); assay: Adrenergic beta2 receptor (ADRB2) small molecule agonists, cell-based qHTS assay (AID 1963593);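 further: CHO cells stably overexpressing human ADRB2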
# Method in brief: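 CHO cells stably over-expressing ADRB2 were plated overnight at 37C, then dosed with compounds plus a stimulation mix containing 100uM IBMX and 25uM Ro-20-1724 for 0.5hr at room temperature. cAMP was measured by HTRF competition, 1hr.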
structure (smiles),measurement,setting,value
CC1(C)C(C=C(Cl)Cl)C1C(=O)OCc1cccc(Oc2ccccc2)c1 (stereo not given),Potency,[1],inactive
same,Potency,[2],inactive
same,Potency,[3],inactive
same,Potency,[4],inactive
same,Potency,[5],inactive
same,Potency,[6],inactive
same,Potency,[7],inactive
same,Potency,[8],inactive
same,Potency,[9],inactive
same,Potency,[10],inactive
same,Potency,[11],inactive
same,Potency,[12],inactive
same,Potency,[13],inactive
same,Potency,[14],inactive
same,Potency,[15],inactive
same,Potency,[16],inactive
same,Potency,[17],inactive
same,Potency,[18],inactive
same,Potency,[19],inactive
O=C(O)c1cc(-c2ccccc2)nc2ccccc12,Potency,[1],inactive
same,Potency,[2],inactive
same,Potency,[3],inactive
same,Potency,[4],inactive
same,Potency,[5],inactive
same,Potency,[6],inactive
same,Potency,[7],inactive
same,Potency,[8],inactive
same,Potency,[11],inactive
same,Potency,[12],inactive
same,Potency,[13],inactive
same,Potency,[14],inactive
same,Potency,[16],inactive
same,Potency,[20],inactive
same,Potency,[18],inactive
same,Potency,[19],inactive
CN(C(=O)c1c(O)c2ccccc2n(C)c1=O)c1ccccc1,Potency,[1],inactive
same,Potency,[2],inactive
same,Potency,[3],inactive
same,Potency,[4],inactive
same,Potency,[5],inactive
same,Potency,[6],inactive
same,Potency,[7],inactive
same,Potency,[8],inactive
same,Potency,[9],inactive
same,Potency,[10],inactive
same,Potency,[11],inactive
same,Potency,[12],inactive
same,Potency,[13],inactive
same,Potency,[14],inactive
same,Potency,[15],inactive
same,Potency,[16],inactive
same,Potency,[17],inactive
same,Potency,[18],inactive
same,Potency,[19],inactive
Nc1ncnc2c1ncn2Cc1c(F)cccc1Cl,Potency,[1],inactive
same,Potency,[2],inactive
same,Potency,[3],inactive
same,Potency,[4],inactive
same,Potency,[5],inactive
same,Potency,[6],inactive
same,Potency,[7],inactive
same,Potency,[8],inactive
same,Potency,[9],inactive
same,Potency,[10],inactive
same,Potency,[11],inactive
same,Potency,[12],inactive
same,Potency,[13],inactive
same,Potency,[14],inactive
same,Potency,[15],inactive
same,Potency,[16],inactive
same,Potency,[17],inactive
same,Potency,[20],inactive
same,Potency,[19],inactive
CCCCNc1ccccc1,Potency,[1],inactive
same,Potency,[2],inactive
same,Potency,[3],inactive
same,Potency,[4],inactive
same,Potency,[5],inactive
same,Potency,[6],inactive
same,Potency,[7],inactive
same,Potency,[8],inactive
same,Potency,[12],inactive
same,Potency,[13],inactive
same,Potency,[14],inactive
same,Potency,[15],inactive
same,Potency,[16],inactive
same,Potency,[17],inactive
same,Potency,[18],inactive
O=C(O)c1ccccc1S,Potency,[1],inactive
same,Potency,[2],inactive
same,Potency,[3],inactive
same,Potency,[4],inactive
same,Potency,[5],inactive
same,Potency,[6],inactive
same,Potency,[7],inactive
same,Potency,[8],inactive
same,Potency,[9],inactive
same,Potency,[10],inactive
same,Potency,[11],inactive
same,Potency,[12],inactive
same,Potency,[13],inactive
same,Potency,[14],inactive
same,Potency,[15],inactive
same,Potency,[16],inactive
same,Potency,[17],inactive
same,Potency,[18],inactive
same,Potency,[19],inactive
CN(C)CCC=C1c2ccccc2CCc2ccccc21,Potency,[1],inactive
same,Potency,[2],inactive
same,Potency,[3],inactive
same,Potency,[4],inactive
same,Potency,[5],inactive
same,Potency,[6],inactive
same,Potency,[7],inactive
same,Potency,[8],inactive
same,Potency,[15],inactive
same,Potency,[16],inactive
same,Potency,[17],24.3 µM (active)
same,Potency,[18],inactive
same,Potency,[19],27.3 µM (active)
Cc1cc(C)c(N=Nc2c(O)c(S(=O)(=O)O)cc3cc(S(=O)(=O)O)ccc23)cc1C,"activity change, negative = cytotoxicity",[1],-4.24% [at 8.39 µM]
same,"activity, positive = activation",[2],-2.39% [at 8.39 µM]
same,activity change,[3],"0.758% [at 5.22 µM, stronger effect = higher value]"
same,activation,[4],0.221% [at 6.97 µM]
same,activation,[5],-0.909% [at 5.23 µM]
same,activation,[6],-0.355% [at 5.99 µM]
same,activation,[7],0.887% [at 5.99 µM]
same,"activity change, negative = cytotoxicity",[8],0.236% [at 5.99 µM]
same,"activity change, negative = cytotoxicity",[9],-0.59% [at 5.99 µM]
same,activation,[10],0.0696% [at 5.99 µM]
same,"activity, negative = inhibition",[11],-22.1% [at 5.62 µM]
same,activation,[12],-1.44% [at 7.02 µM]
same,"activity, negative = inhibition",[13],26.6% [at 5.58 µM]
same,activation,[14],-0.143% [at 6.97 µM]
same,activation,[15],-0.168% [at 8.39 µM]
same,"activity change, negative = inhibition",[16],-0.183% [at 8.39 µM]
same,"activity change, negative = inhibition",[17],-5.6% [at 8.39 µM]
same,activation,[20],-2.26% [at 8.39 µM]
same,activation,[18],4.98% [at 8.39 µM]
same,"activity change, negative = inhibition",[19],0.169% [at 8.38 µM]

# From PubChem BioAssay (Tox21)
